PubChem BioAssay (EPA / NIEHS)
Records with an inconclusive call do not appear. Calls of active or inactive are those of the source. The calls were made as follows, unless noted: active = hit-call score of the fitted dose curve at least 0.9, where 1 is the maximum; inactive = score below 0.9.

What was measured:
[1] = biological target: human Vitamin D Receptor (VDR), VDR (gene 7421) (UniProt P11473); experiment: ATG_VDR_TRANS: Attagene TRANS-FACTORIAL HepG2 Assay for human Vitamin D Receptor (VDR) (AID 2283022; active = hit-call score of the fitted dose curve at least 0.9, where 1 is the maximum)
How it was run: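 HepG2 cells were transiently transfected with multiple GAL4-UAS reporter units, so signal reflects exogenous chimeric receptor-Gal4 activity. After 24 h compound exposure, reporter mRNA was measured by RT-PCR, fluorescent labelling and capillary electrophoresis, fitted for gain of signal versus DMSO.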

[2] = BSK_3C_SRB: Viability Assessment in the BioMAP Diversity Plus: 3C Assay (AID 2283023); details: primary human endothelial cells (HUVEC);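 also: fitted both ways against DMSO so a hit may be signal rise or drop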
How it was run: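 Primary human umbilical vein endothelial cells in the 3C system were read 24 h after compound dosing. Total protein was stained with 0.1% sulforhodamine B after 10% TCA fixation and read at 560 nm, with bidirectional fitting against DMSO as baseline.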

[3] = read-out: Matrix Metallopeptidase 1 (MMP1), MMP1 (gene 4312); experiment: BSK_BE3C_MMP1: BioMAP Diversity Plus: BE3C Assay for Matrix Metallopeptidase 1 (MMP1) Biomarker Activity (AID 2283024); details: primary human bronchial epithelial cells; actives raise or lower the signal
How it was run: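 Human primary bronchial epithelial cells (BE3C system) dosed for 24 h; MMP-1 quantified by ELISA. Bidirectional fit against DMSO; cytotoxicity tracked in parallel cultures by SRB total-protein staining.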

[4] = BSK_3C_Vis: BioMAP Diversity Plus: 3C Assay for Morphology Visualization (AID 2283025); details: primary human endothelial cells (HUVEC);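 also: fitted both ways so gain or loss versus DMSO counts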;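 as to AC50: light microscopy image of cell morphology used as background control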
How it was run: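 Human umbilical vein endothelial cell morphology was inspected by light microscopy 24 h after chemical dosing; scored bidirectionally relative to DMSO.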

[5] = BSK_4H_SRB: Viability Assessment in the BioMAP Diversity Plus: 4H Assay (AID 2283027); details: primary human endothelial cells (HUVEC);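 as to AC50: curves fitted both ways versus DMSO so AC50 may be loss or gain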
How it was run: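 Absorbance at 560 nm of SRB-stained total protein served as the viability read-out in confluent primary human umbilical vein endothelium 24 h after chemical treatment. Curves were fitted bidirectionally against DMSO as negative control.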

[6] = read-out: Thrombomodulin, THBD (gene 7056); experiment: BSK_3C_Thrombomodulin: BioMAP Diversity Plus: 3C Assay for Thrombomodulin Biomarker Activity (AID 2283029); details: primary human endothelial cells (HUVEC); actives raise or lower the signal
How it was run: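 Human umbilical vein endothelial cells were exposed to chemicals for 24 h; cell-surface thrombomodulin quantified by ELISA, with bidirectional fitting against DMSO baseline.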

[7] = read-out: Urokinase-type plasminogen activator receptor (uPAR), PLAUR (gene 5329); experiment: BSK_4H_uPAR: BioMAP Diversity Plus: 4H Assay for Urokinase-type plasminogen activator receptor (uPAR) Biomarker Activity (AID 2283030); details: primary human endothelial cells (HUVEC); actives raise or lower the signal
How it was run: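 Primary human umbilical vein endothelial cells were exposed to chemical for 24 h before cell-surface uPAR was quantified by ELISA. Activity was fitted bidirectionally against the DMSO negative control baseline.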

[8] = read-out: Vascular endothelial growth factor receptor 2 (Homo sapiens) (UniProt P35968); experiment: BSK_4H_VEGFRII: BioMAP Diversity Plus: 4H Assay for Vascular endothelial growth factor receptor 2 (VEGFR2) Biomarker Activity (AID 2283031); details: primary human endothelial cells (HUVEC); actives raise or lower the signal
How it was run: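 Primary human umbilical vein endothelial cells in the BioMAP 4H system were dosed with test chemical, and 24 h later VEGFRII was measured by ELISA. Activity was fitted bidirectionally against DMSO as negative control and baseline.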

[9] = read-out: Human Leukocyte Antigen - DR isotype (HLADR), HLA-DRA (gene 3122); experiment: BSK_BE3C_HLADR: BioMAP Diversity Plus: BE3C Assay for Human Leukocyte Antigen - DR isotype (HLADR) Biomarker Activity (AID 2283032); details: primary human bronchial epithelial cells; actives raise or lower the signal
How it was run: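 Human primary bronchial epithelial cells (BE3C system) exposed to compound for 24 hours; cell-surface HLA-DR measured by ELISA, fitted bidirectionally relative to DMSO. Total protein by SRB in parallel cultures tracked cytotoxicity.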

[10] = read-out: Vascular cell adhesion molecule 1 (VCAM1), VCAM1 (gene 7412); experiment: BSK_4H_VCAM1: BioMAP Diversity Plus: 4H Assay for Vascular cell adhesion molecule 1 (VCAM1) Biomarker Activity (AID 2283033); details: primary human endothelial cells (HUVEC); actives raise or lower the signal
How it was run: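 Primary human umbilical vein endothelial cells, 4H stimulation system, treated for 24 h; cell-surface VCAM-1 quantified by ELISA. Bidirectional fitting against DMSO; cytotoxicity tracked by SRB total-protein staining in parallel cultures.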

[11] = read-out: Interferon-gamma inducible Protein 10 (IP10), CXCL10 (gene 3627); experiment: BSK_BE3C_IP10: BioMAP Diversity Plus: BE3C Assay for Interferon-gamma inducible Protein 10 (IP10) Biomarker Activity (AID 2283034); details: primary human bronchial epithelial cells; actives raise or lower the signal
How it was run: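 Primary human bronchial epithelial cells, with IP-10 measured by ELISA 24 hours after chemical dosing. Bidirectional fit against DMSO; cytotoxicity checked by SRB total protein staining in parallel cultures.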

[12] = read-out: Monokine induced gamma interferon (MIG), CXCL9 (gene 4283); experiment: BSK_BE3C_MIG: BioMAP Diversity Plus: BE3C Assay for Monokine induced gamma interferon (MIG) Biomarker Activity (AID 2283035); details: primary human bronchial epithelial cells; actives raise or lower the signal
How it was run: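 MIG level was determined by ELISA after 24 h chemical treatment of primary human bronchial epithelial cells. Values were fitted bidirectionally with DMSO as the negative control and activity baseline.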

[13] = read-out: Transforming growth factor beta 1 (TGFb1), TGFB1 (gene 7040); experiment: BSK_BE3C_TGFb1: BioMAP Diversity Plus: BE3C Assay for Transforming growth factor beta 1 (TGFb1) Biomarker Activity (AID 2283036); details: primary human bronchial epithelial cells; actives raise or lower the signal
How it was run: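 Primary human bronchial epithelial cells dosed with chemical; TGF-b1 measured by ELISA 24 h after dosing. Bidirectional curve fitting against DMSO negative control; SRB total-protein staining in parallel cultures gauged cytotoxicity.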

[14] = read-out: Plasminogen activator inhibitor-1 (PAI1), SERPINE1 (gene 5054); experiment: BSK_BE3C_PAI1: BioMAP Diversity Plus: BE3C Assay for Plasminogen activator inhibitor-1 (PAI1) Biomarker Activity (AID 2283037); details: primary human bronchial epithelial cells; actives raise or lower the signal
How it was run: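 Primary human bronchial epithelial cells (BE3C system) exposed 24 h; PAI-1 quantified by ELISA. Parallel sulforhodamine B staining of total protein flags cytotoxicity. Bidirectional fit versus DMSO.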

[15] = read-out: urokinase plasminogen activator (uPA), PLAU (gene 5328); experiment: BSK_BE3C_uPA: BioMAP Diversity Plus: BE3C Assay for urokinase plasminogen activator (uPA) Biomarker Activity (AID 2283038); details: primary human bronchial epithelial cells; actives raise or lower the signal
How it was run: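 Human primary bronchial epithelial cells were exposed to chemical for 24 h, then uPA levels were measured by ELISA. Responses were fitted bidirectionally against DMSO as negative control and baseline. Parallel SRB staining of total protein gauged overt cytotoxicity.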

[16] = read-out: Urokinase-type plasminogen activator receptor (uPAR), PLAUR (gene 5329); experiment: BSK_BE3C_uPAR: BioMAP Diversity Plus: BE3C Assay for Urokinase-type plasminogen activator receptor (uPAR) Biomarker Activity (AID 2283039); details: primary human bronchial epithelial cells; actives raise or lower the signal
How it was run: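 Primary human bronchial epithelial cells dosed for 24 h; uPAR quantified by ELISA with bidirectional fitting against DMSO. Overt cytotoxicity assessed in parallel cultures by SRB total-protein staining (0.1% SRB, 560 nm).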

[17] = read-out: Interleukin-6 (IL6), IL6 (gene 3569); experiment: BSK_CASM3C_IL6: BioMAP Diversity Plus: CASM3C Assay for Interleukin-6 (IL6) Biomarker Activity for (AID 2283040); details: primary human coronary artery smooth muscle cells; actives raise or lower the signal
[18] = read-out: Tissue plasminogen activator (tPA), PLAT (gene 5327); experiment: BSK_BE3C_tPA: BioMAP Diversity Plus: BE3C Assay for Tissue plasminogen activator (tPA) Biomarker Activity (AID 2283041); details: primary human bronchial epithelial cells; actives raise or lower the signal
How it was run: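 Primary human bronchial epithelial cells in the BE3C system, exposed to compound for 24 h. tPA was quantified by ELISA; DMSO served as baseline, with gain or loss of signal fitted. Cytotoxicity checked in parallel cultures by SRB total-protein staining.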

[19] = read-out: Interleukin-8 (IL8), CXCL8 (gene 3576); experiment: BSK_CASM3C_IL8: BioMAP Diversity Plus: CASM3C Assay for Interleukin-8 (IL8) Biomarker Activity (AID 2283042); details: primary human coronary artery smooth muscle cells; actives raise or lower the signal;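 also: IL-8 protein level quantified by ELISA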
[20] = read-out: Human Leukocyte Antigen - DR isotype (HLADR), HLA-DRA (gene 3122); experiment: BSK_CASM3C_HLADR: BioMAP Diversity Plus: CASM3C Assay for Human Leukocyte Antigen - DR isotype (HLADR) Biomarker Activity (AID 2283043); details: primary human coronary artery smooth muscle cells; actives raise or lower the signal;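 also: cell-surface HLA-DR protein level quantified by ELISA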

Measured: AC50

Sequence of human Vitamin D Receptor (VDR), VDR (gene 7421) (P11473 whole entry, looked up, the tested form may be a part): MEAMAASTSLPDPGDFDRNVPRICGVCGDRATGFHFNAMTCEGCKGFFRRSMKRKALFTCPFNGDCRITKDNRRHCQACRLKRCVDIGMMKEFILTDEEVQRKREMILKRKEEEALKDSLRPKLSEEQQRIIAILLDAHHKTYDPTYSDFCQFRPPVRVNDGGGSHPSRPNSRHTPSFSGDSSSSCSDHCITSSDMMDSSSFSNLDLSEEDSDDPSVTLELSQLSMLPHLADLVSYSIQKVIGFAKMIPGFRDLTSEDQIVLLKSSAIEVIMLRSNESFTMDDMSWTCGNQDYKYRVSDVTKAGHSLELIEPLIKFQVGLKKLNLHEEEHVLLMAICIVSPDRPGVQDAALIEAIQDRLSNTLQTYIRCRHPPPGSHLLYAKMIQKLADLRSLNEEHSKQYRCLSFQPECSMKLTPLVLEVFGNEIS

C=CCOc1c(Br)cc(Br)cc1Br
active: [2] 29.3 µM | [3] 3.97 µM | [4] 14.1 µM | [6] 3.97 µM | [7] 31 µM | [9] 29 µM | [10] 31.5 µM | [11] 30.9 µM | [13] 6.57 µM | [14] 20 µM | [15] 20 µM | [16] 25.2 µM | [17] 27.5 µM | [18] 8.88 µM | [19] 27.1 µM | [20] 26.8 µM
inactive: [1] | [5] | [8] | [12]

O=C1CCCN1CCO
not listed: [4] | [13]
inactive: all other assays above

CN1C(=O)N(C)C(O)C1O (configuration not stated)
not listed: [1] | [4] | [13]
inactive: all other assays above

CC1OC1C1CCC2(C)OC2C1 (configuration not stated)
active: [7] 0.0907 µM
not listed: [1]
inactive: all other assays above

O=C(Nc1ccccc1SSc1ccccc1NC(=O)c1ccccc1)c1ccccc1
active: [4] 14.1 µM | [6] 5.7 µM | [10] 20 µM | [11] 1.03 µM | [20] 5.29 µM
not listed: [1]
inactive: all other assays above

CCCCCCCCCCCCCCCC[N+](C)(C)CC
active: [2] 0.697 µM | [3] 3.2 µM | [4] 0.533 µM | [5] 1.57 µM | [6] 2.35 µM | [9] 2.28 µM | [10] 1.9 µM | [11] 2.19 µM | [12] 9.57 µM | [13] 0.599 µM | [14] 10.4 µM | [15] 2.25 µM | [16] 2.08 µM | [17] 4.5 µM | [18] 0.797 µM | [19] 5.98 µM | [20] 2.97 µM
inactive: [1] | [7]
